Assay results as given in PubChem BioAssay AID1159580 (chemical genetic matrix, 2015).
The campaign covered roughly 5,500 compounds. About 2,000 (36%) were called active. About 18% were inconclusive and are not listed. No stated cut-off is given here; in the data, active means normalized growth mostly below about 0.91 (no sharp cut-off); inconclusive means no clear call, values can overlap the other calls; inactive means mostly above about 0.92. This is one part of the list.

Test: chemical genetic growth profiling, strain panel (AID 1159580);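 further: tested at 20 µM; growth read once vehicle control cultures reached saturation at 30 °C; 1 = growth at the plate median or of vehicle wells; lower values mean less growth of the strain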
Conditions: S. cerevisiae deletion strains, growth OD

Measured: normalized growth

CC1=C(/C=C/C(C)=C/C=C/C(C)=C/C=C/C=C(C)/C=C/C=C(C)/C=C/C2=C(C)C(=O)C(O)CC2(C)C)C(C)(C)CC(O)C1=O (stereo not drawn)
inactive: locus YAL021C, strain ccr4, active compounds read low 1.04 | locus YAL026C, strain drs2, active compounds read low 1.07 | locus YAL030W, strain snc1, active compounds read low 1.03 | locus YBL061C, strain skt5, active compounds read low 1.03 | locus YBR009C, strain hhf1, active compounds read low 1.05 | locus YBR021W, strain FUR4, active compounds read low 0.962 | locus YBR023C, strain chs3, active compounds read low 1.03 | locus YBR229C, strain ROT2, active compounds read low 0.942 | locus YBR231C, strain swc5, active compounds read low 1.05 | locus YBR279W, strain paf1, active compounds read low 1.02 | locus YCL011C, strain gbp2, active compounds read low 1.04 | locus YCL016C, strain dcc1, active compounds read low 1.02 | locus YCL029C, strain bik1, active compounds read low 0.973 | locus YCL061C, strain MRC1, active compounds read low 1.07 | locus YCL069W, strain vba3, active compounds read low 1.05 | locus YCR088W, strain abp1, active compounds read low 1.06 | locus YDL005C, strain med2, active compounds read low 1.05 | locus YDL035C, strain GPR1, active compounds read low 0.939 | locus YDL040C, strain nat1, active compounds read low 1.01 | locus YDL074C, strain BRE1, active compounds read low 0.981 | locus YDL101C, strain DUN1, active compounds read low 0.986 | locus YDL185W, strain tfp1, active compounds read low 0.964 | locus YDL192W, strain arf1, active compounds read low 0.988 | locus YDR001C, strain nth1, active compounds read low 1.07 | locus YDR069C, strain doa4, active compounds read low 1.04 | locus YDR101C, strain arx1, active compounds read low 0.985 | locus YDR137W, strain rgp1, active compounds read low 1.02 | locus YDR159W, strain sac3, active compounds read low 1.04 | locus YDR162C, strain NBP2, active compounds read low 0.947 | locus YDR195W, strain ref2 1.12 | locus YDR297W, strain sur2, active compounds read low 1.03 | locus YDR318W, strain mcm21, active compounds read low 0.983 | locus YDR334W, strain swr1, active compounds read low 1.07 | locus YDR335W, strain msn5, active compounds read low 1.05 | locus YDR388W, active compounds read low 0.992 | locus YDR392W, strain spt3, active compounds read low 1.04 | locus YDR502C, strain sam2, active compounds read low 0.993 | locus YEL003W, strain gim4, active compounds read low 1.04 | locus YEL037C, strain rad23, active compounds read low 1.05 | locus YEL061C, strain CIN8 (second series), active compounds read low 1.05 | locus YEL061C, strain CIN8, active compounds read low 0.981 | locus YER015W, strain faa2, active compounds read low 1.04 | locus YER016W, strain bim1, active compounds read low 1.03 | locus YER110C, active compounds read low 0.992 | locus YER111C, strain swi4, active compounds read low 1.07 | locus YER155C, strain BEM2 (second series), active compounds read low 1.09 | locus YER155C, strain BEM2, active compounds read low 0.998 | locus YER167W, strain BCK2, active compounds read low 0.984 | locus YFR010W, strain ubp6, active compounds read low 1.08 | locus YGL078C, strain dbp3, active compounds read low 0.99 | locus YGL086W, strain mad1, active compounds read low 0.997 | locus YGL167C, strain pmr1, active compounds read low 1.04 | locus YGL173C, strain kem1, active compounds read low 1.03 | locus YGL227W, strain vid30, active compounds read low 1.08 | locus YGL240W, strain doc1, active compounds read low 1.03 | locus YGL248W, strain PDE1, active compounds read low 0.987 | locus YGL253W, strain hxk2, active compounds read low 1.05 | locus YGR135W, strain pre9, active compounds read low 0.992 | locus YGR229C, strain SMI1, active compounds read low 0.982 | locus YGR252W, strain gcn5, active compounds read low 0.944 | locus YHR013C, strain ard1, active compounds read low 1.02 | locus YHR027C, strain rpn1, active compounds read low 1.03 | locus YHR030C, strain SLT2, active compounds read low 0.984 | locus YHR079C, strain IRE1 (second series), active compounds read low 0.996 | locus YHR094C, strain hxt1, active compounds read low 0.988 | locus YHR129C, strain ARP1, active compounds read low 0.996 | locus YHR142W, strain chs7, active compounds read low 1.07 | locus YHR200W, strain rpn10, active compounds read low 0.988 | locus YIL066C, strain RNR3, active compounds read low 0.907 | locus YIL073C, strain SPO22, active compounds read low 1.02 | locus YIL125W, strain kgd1, active compounds read low 0.99 | locus YIR030C, strain dcg1, active compounds read low 1.01 | locus YJL092W, strain hpr5, active compounds read low 1.07 | locus YJL095W, strain BCK1 (second series), active compounds read low 1.03 | locus YJL095W, strain BCK1, active compounds read low 1.06 | locus YJL115W, strain asf1, active compounds read low 1.08 | locus YJL129C, strain trk1, active compounds read low 1.07 | locus YJL134W, strain LCB3, active compounds read low 0.98 | locus YJL154C, strain vps35, active compounds read low 1.05 | locus YJL164C, strain tpk1, active compounds read low 1.02 | locus YJL166W, strain qcr8, active compounds read low 1.02 | locus YJL168C, strain set2, active compounds read low 0.989 | locus YJL187C, strain SWE1 (second series), active compounds read low 1.01 | locus YJL187C, strain SWE1, active compounds read low 1.02 | locus YJR043C, strain POL32, active compounds read low 0.929 | locus YKL009W, strain mrt4, active compounds read low 0.994 | locus YKL068W, active compounds read low 0.981 | locus YKL085W, strain MDH1 (second series), active compounds read low 0.996 | locus YKL085W, strain MDH1, active compounds read low 0.996 | locus YKL160W, strain elf1, active compounds read low 1.02 | locus YKR001C, strain vps1, active compounds read low 0.992 | locus YKR091W, strain srl3, active compounds read low 1.03 | locus YLL001W, strain dnm1, active compounds read low 1.05 | locus YLL026W, active compounds read low 1.02 | locus YLL041C, strain sdh2, active compounds read low 1.03 | locus YLR027C, strain aat2, active compounds read low 1.03 | locus YLR039C, strain RIC1, active compounds read low 0.981 | locus YLR058C, strain SHM2, active compounds read low 0.971 | locus YLR102C, strain apc9, active compounds read low 0.993 | locus YLR221C, strain rsa3, active compounds read low 1.03 | locus YLR258W, strain gsy2, active compounds read low 1.03 | locus YLR262C, strain YPT6 (second series), active compounds read low 0.986 | locus YLR262C, strain YPT6, active compounds read low 1.01 | locus YLR268W, strain sec22, active compounds read low 0.999 | locus YLR320W, strain mms22, active compounds read low 1.04 | locus YLR330W, strain CHS5, active compounds read low 0.99 | locus YLR342W, strain FKS1 (second series), active compounds read low 0.918 | locus YLR342W, strain FKS1, active compounds read low 1.04 | locus YLR357W, strain rsc2, active compounds read low 1.12 | locus YLR370C, strain arc18, active compounds read low 1.06 | locus YLR371W, strain rom2, active compounds read low 0.981 | locus YLR384C, strain iki3, active compounds read low 1.03 | locus YLR418C, strain cdc73, active compounds read low 0.997 | locus YML016C, strain PPZ1, active compounds read low 0.973 | locus YML032C, strain rad52, active compounds read low 0.983 | locus YML120C, strain ndi1, active compounds read low 1.03 | locus YML124C, strain tub3, active compounds read low 0.991 | locus YMR058W, strain fet3, active compounds read low 1.08 | locus YMR078C, strain ctf18, active compounds read low 0.979 | locus YMR125W, strain sto1, active compounds read low 1.09 | locus YMR129W, active compounds read low 1.05 | locus YMR205C, strain PFK2, active compounds read low 1.05 | locus YMR223W, strain ubp8, active compounds read low 0.997 | locus YMR231W, strain pep5, active compounds read low 1.05 | locus YMR263W, strain SAP30, active compounds read low 1 | locus YMR307W, strain GAS1, active compounds read low 0.965 | locus YNL067W, strain RPL9B, active compounds read low 1.06 | locus YNL071W, strain lat1, active compounds read low 1.02 | locus YNL153C, strain GIM3, active compounds read low 1.02 | locus YNL209W, strain ssb2, active compounds read low 1.03 | locus YNL233W, strain BNI4, active compounds read low 1.05 | locus YNL248C, strain rpa49, active compounds read low 1.07 | locus YNL250W, strain rad50, active compounds read low 0.972 | locus YNL271C, strain bni1, active compounds read low 0.988 | locus YNL298W, strain CLA4, active compounds read low 0.98 | locus YNL307C, strain MCK1, active compounds read low 0.988 | locus YNL322C, strain KRE1 (second series), active compounds read low 1.04 | locus YNR049C, strain mso1, active compounds read low 1.06 | locus YNR052C, strain pop2, active compounds read low 0.998 | locus YOL012C, strain htz1 1.22 | locus YOL147C, strain pex11, active compounds read low 0.995 | locus YOR001W, strain rrp6, active compounds read low 1.03 | locus YOR061W, strain CKA2, active compounds read low 0.953 | locus YOR069W, strain VPS5, active compounds read low 0.985 | locus YOR070C, strain gyp1, active compounds read low 1.02 | locus YOR080W, strain dia2, active compounds read low 1.04 | locus YOR083W, strain WHI5, active compounds read low 1.01 | locus YOR106W, strain vam3, active compounds read low 1.02 | locus YOR136W, strain idh2, active compounds read low 1 | locus YOR144C, strain elg1, active compounds read low 0.999 | locus YOR184W, strain ser1, active compounds read low 0.985 | locus YOR265W, strain rbl2, active compounds read low 1.03 | locus YOR270C, strain vph1, active compounds read low 1.16 | locus YOR290C, strain snf2, active compounds read low 1.04 | locus YOR316C, strain cot1, active compounds read low 0.994 | locus YPL051W, strain arl3, active compounds read low 1 | locus YPL055C, strain LGE1, active compounds read low 0.959 | locus YPL078C, strain atp4, active compounds read low 1.05 | locus YPL106C, strain sse1, active compounds read low 1.06 | locus YPL240C, strain hsp82, active compounds read low 1.02 | locus YPL241C, strain CIN2, active compounds read low 0.984 | locus YPR119W, strain clb2, active compounds read low 0.988 | locus YPR141C, strain kar3, active compounds read low 0.989 | locus YPR163C, strain tif3, active compounds read low 0.977 | locus YPR167C, strain met16, active compounds read low 0.992 | strain wtn01, active compounds read low 0.976
active: locus YBR171W, strain sec66, active compounds read low 1.11 [resistant] | locus YKR026C, strain gcn3, active compounds read low 1.08 [resistant]
